Hit rate of the full screen: of about 320,000 compounds, about 1,100 (0.34%) were called active.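 How the source made its calls: active means GFP response vs DMSO above a set limit, about the screen mean plus 3 SD (cut at about 150% in these data); inconclusive means under 70 cell events counted for the yeast strain; inactive means the rest.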 The list comes from a sample in which actives are over-represented; it also holds similar structures and randomly drawn compounds.

The assay can be described thus: modulators of LAP4-GFP expression in yeast, primary screen, S. cerevisiae, multiplex flow cytometry, MLPCN library (AID 2023). Conditions: 3 h, at 10 µM, hits give high values, median GFP as percent of DMSO wells. For orientation: Flow cytometry measures light scatter and fluorescence of single cells or particles in a stream.
As to `CCN(CC)c1ccc(S(=O)(=O)N2CCCCC2)cc1NC(=O)C1=COCCO1`, the GFP response vs DMSO is 99.6% (inactive).
With `C#CCOCCOCCOCCNc1nc(N2CCN(C(=O)CCCCCCCCCCNC(=O)[C@H](CCCCN)n3cc(C)nn3)CC2)nc(N2CCN(C(=O)CCCCCCCCCCNC(=O)[C@H](CO)n3cc(CCCSC)nn3)CC2)n1`, the GFP response vs DMSO was 155% (active).
The same measure for `CCc1noc(C)c1C(=O)N1CCCSC1=Nc1ccccc1OC`: 101% (inactive); for `CCc1ccccc1NC(=O)c1cc(-c2ccc3c(c2)OCO3)on1`: 93.6% (inactive); for `O=C(Nc1cc(Cl)cc(Cl)c1)C(NCCCO)c1ccccc1` (stereo not drawn): 99.3% (inactive).
The value for `CCn1c(SCCC(C)C)nnc1-c1c[nH]c2ccccc12` was 169% (active).
The value for `CN(c1ccccc1)S(=O)(=O)c1cc(C(=O)N2CCN(c3ncccn3)CC2)ccc1Cl` was 91.2% (inactive); that for `CCCc1ccc(OCCNC(=O)c2ccco2)cc1` was 83.5% (inactive); that for `NC(N)=N/N=C/c1ccc(OCc2ccc(Cl)cc2Cl)cc1` was 160% (active).
In the case of `COc1cccc(C(=O)Nc2nc3ccc(S(C)(=O)=O)cc3s2)c1`, the GFP response vs DMSO was 103% (inactive).
The value for `CC(C)c1ccc(NC2CCCN(C(=O)c3ccncc3)C2)cc1` (stereo not drawn) was 93.3% (inactive); that for `Cc1cccc[n+]1CC(=O)c1ccccc1` was 91.6% (inactive).
Regarding `Cc1cccc(C)c1NC(=O)C(c1ccccc1)N1CC(=O)Nc2ccccc21` (stereo not drawn), the GFP response vs DMSO was 90.5% (inactive).
The same measure for `O=C(COc1cccnc1[N+](=O)[O-])Nc1ccc(Cl)cc1F`: 178% (active).
The value for `COc1ccc(OCc2cc(C(=O)N3CCCC3)no2)c2ccccc12` was 85.3% (inactive); that for `CCc1ccc(C2C(C#N)=C(N)Oc3n[nH]c(CC(=O)OC)c32)cc1` (stereo not drawn) was 99.1% (inactive).
The value for `COC(=O)N/N=C/c1cn(CCCOc2ccc(C)cc2)c2ccccc12` was 89.7% (inactive); that for `COc1cccc(CCNC(=O)COc2cccc3c2OC(C)(C)C3)c1` was 113% (inactive); that for `Fc1ccc(/C=N/Nc2nc(-c3cccnc3)nc3ccccc23)cc1` was 165% (active).
Take `COC(=O)C[n+]1cccc2ccccc21`: the GFP response vs DMSO was 212% (active).
The value for `Cc1cc(C)c(OCC(=O)N(Cc2cccs2)C2CCS(=O)(=O)C2)c(C)c1` (stereo not drawn) was 98.7% (inactive).
The same measure for `O=C(NCCS(=O)(=O)c1ccc(Br)cc1)c1ccccc1Cl`: 102% (inactive).
The same measure for `CC(C)CC1(C)NC(=O)N(CC(=O)Nc2ccc3c(c2)OCCO3)C1=O` (stereo not drawn): 95.9% (inactive).
`O=C(OC1CCOC1=O)c1cccc(S(=O)(=O)Nc2ccc(F)cc2)c1` (stereo not drawn): the GFP response vs DMSO was 95.1% (inactive).
For the compound `CC(NC(=O)C1CCCN(S(=O)(=O)c2ccc(-n3cnnn3)cc2)C1)c1ccc(F)cc1` (stereo not drawn), the GFP response vs DMSO is 83.4% (inactive).
The value for `COC(=O)c1cn(CC(=O)NCc2cccs2)c2ccccc12` was 95% (inactive); that for `CCCCCCSc1ccc([C@@H]2[C@@H]3C(=O)N(CC)C(=O)[C@@H]3[C@]3(C(=O)OC)CCCCN23)cc1OC` was 90.1% (inactive); that for `O=C(O)CCn1c(Cc2ccccc2)nc2ccccc21` was 88.9% (inactive).
The same measure for `O=C1CCC/C=C\C[C@@H](CC(=O)N(CCO)Cc2ccccc2)C(=O)NCCO1`: 85.9% (inactive); for `Cc1ccc2nc(SC(C)C(=O)NCc3ccco3)[nH]c2c1` (stereo not drawn): 111% (inactive).
As for `CCC(C)n1[nH]c(=O)cc1N` (stereo not drawn), the GFP response vs DMSO was 92.7% (inactive).
For `Cc1cccc(C)c1NC(=O)C(Cl)C(=O)c1ccccc1` (stereo not drawn), the GFP response vs DMSO was 269% (active).
The same measure for `O=C(NCCc1ccccc1Cl)C1CCC(=O)N(CCCc2ccccc2)C1` (stereo not drawn): 87.4% (inactive); for `C/C(N)=C(\C#N)C(=O)NCCc1ccccn1`: 87.1% (inactive); for `COc1cc(OC)cc(C(=O)NCC(=O)OCc2csc(-c3ccccc3)n2)c1`: 101% (inactive).
As for `O=C1Oc2ccccc2C(=O)/C1=C/c1ccccc1O`, the GFP response vs DMSO was 208% (active).
The value for `Cc1ccc(-c2nn(-c3ccccc3)cc2C(=O)NC2CCC(O)CC2)cc1` (stereo not drawn) was 94.9% (inactive).
The same measure for `Cc1cc(C)nc(SCC(=O)c2ccc(Cl)cc2)n1`: 91.3% (inactive).
The value for `CC(=O)Nc1ccc(N2C(=O)CC(Sc3nccc(C)n3)C2=O)cc1` (stereo not drawn) was 89.5% (inactive).
Regarding `O=c1[nH]c(SCc2cccc(F)c2)nc2ccccc12`, the GFP response vs DMSO was 108% (inactive).
The same measure for `O=C(CN1C(=O)NC2(CCCC2)C1=O)NCC1CCCO1` (stereo not drawn): 104% (inactive); for `CC(=O)Nc1ccc(S(=O)(=O)Nc2ccc(N3CCCCC3)cc2)cc1`: 105% (inactive).
Take `CC(Oc1ccc2ccccc2c1)C(=O)NNC(=S)NC(=O)c1ccco1` (stereo not drawn): the GFP response vs DMSO was 237% (active).
On to `COc1ccccc1CNC(=O)CNC(=O)c1cn(-c2ccccc2OC)c(=O)c2ccccc12`, for which the GFP response vs DMSO is 95.4% (inactive).
The value for `Clc1cccc(CN2COc3c(cc(Cl)c4cccnc34)C2)c1` was 182% (active); that for `COc1ccc(N2CCN(S(=O)(=O)c3cc(Br)cnc3N)CC2)cc1` was 100% (inactive); that for `COc1cc(OC)cc(/C(N)=N/O)c1` was 114% (inactive).
The same measure for `COc1ccccc1N(CCOc1ccccc1)S(=O)(=O)c1ccccc1`: 103% (inactive); for `CCCCCCSc1ccc(-c2nc3ccc(Cl)cn3c2NCc2ccccc2)cc1`: 99.4% (inactive).
The same measure for `O=C(CSc1ncnc2sccc12)N1CCN(C(=O)c2cccs2)CC1`: 107% (inactive); for `Cc1cccc(NC(=O)c2ccc([N+](=O)[O-])o2)c1`: 151% (active); for `CCOCc1c(C(=O)N2CCN(Cc3ccc(Br)s3)CC2)oc2ccccc12`: 102% (inactive).
Consider `COc1cccc(/C=N/Nc2ncc(C(F)(F)F)cc2Cl)c1O`, for which the GFP response vs DMSO was 184% (active).
The value for `COc1ccc(C(=O)NC(=S)NNC(=O)c2c(-c3ccccc3)noc2C)cc1` was 102% (inactive); that for `Cc1cccnc1NC(=O)c1cccc(S(=O)(=O)N2CCN(c3ccc(F)cc3)CC2)c1` was 87.3% (inactive); that for `Clc1ccccc1CSc1nnc(-c2ccco2)c(-c2ccco2)n1` was 186% (active).
The value for `Cc1onc(NC(=O)c2ccc([N+](=O)[O-])o2)c1Br` was 116% (inactive); that for `CCn1c(=O)c([N+](=O)[O-])c(NCc2ccc3c(c2)OCO3)c2ccccc21` was 101% (inactive).
The value for `CCc1nnc(SCc2cccc(F)c2)nc1CC` was 152% (active); that for `CCCc1[nH]nc2c1C(c1ccc(OC(=O)c3ccco3)cc1)C(C#N)=C(N)O2` (stereo not drawn) was 93.3% (inactive).
Consider `O=c1[nH]c(CSc2ccccc2)nc2c1oc1ccccc12`, for which the GFP response vs DMSO was 107% (inactive).
For the compound `COc1cc(F)c(C2=CC(=O)CC(C)(C)C2)cc1F`, the GFP response vs DMSO is 118% (inactive).
The value for `Cc1ccc(C2CCN(C(=S)Nc3cccc(Cl)c3)C2)cc1` (stereo not drawn) was 158% (active); that for `O=C(Nc1cc(-c2ccccc2)nn1-c1ccccc1F)c1ccc([N+](=O)[O-])cc1` was 134% (inactive); that for `O=C(Nc1cccnc1Cl)c1cc(-c2cccc(Cl)c2)on1` was 98.9% (inactive).
On to `Cc1ccc(-n2cnc3ncnc(-c4ccccc4)c32)cc1`, for which the GFP response vs DMSO was 102% (inactive).
The value for `Cc1cc(N)n2nc(-c3ccc(C(C)(C)C)cc3)cc2n1` was 77.9% (inactive).
Turning to `Nc1c(C(=O)c2cccs2)sc2nsc(SCCN3CCCCC3)c12`, the GFP response vs DMSO was 203% (active).
Turning to `CCOC(=O)Cn1c(=O)oc2cc(S(=O)(=O)N(C)Cc3ccco3)ccc21`, the GFP response vs DMSO was 107% (inactive).
The value for `O=C(Nc1cccc2ccccc12)c1onc2c1CCCC2` was 94% (inactive).
The same measure for `Cc1ccc(C(=O)Nc2ccn(C)n2)cc1`: 101% (inactive); for `Cc1ccc2cccc(S(=O)(=O)N3CCN(c4ccccc4F)CC3)c2n1`: 110% (inactive); for `COc1ccc(/C=C(\C#N)c2c[nH]c3ccccc23)cc1`: 97.2% (inactive).
The value for `O=C(Nc1ccccc1)c1nnsc1S(=O)(=O)c1ccc(Cl)cc1` was 187% (active); that for `CCC1Sc2ccc(S(=O)(=O)CCC(=O)NCc3cccs3)cc2NC1=O` (stereo not drawn) was 106% (inactive); that for `Cc1nnsc1C(=O)N/N=C/c1ccccc1Cl` was 106% (inactive).
On to `O=C(c1ccccc1)c1ccc(C(=O)N2CCN(c3ccccc3)CC2)cc1`, for which the GFP response vs DMSO was 78.1% (inactive).
The value for `CCCn1nc(C(=O)Nc2ccc3nc(C)sc3c2)c2ccccc2c1=O` was 102% (inactive).
The same measure for `NC(=O)Cc1nc2scc(-c3ccc(Cl)cc3)c2c(=O)[nH]1`: 95.5% (inactive); for `COc1cc(C(=S)N2CCOCC2)cc(OC)c1OC(=O)c1ccc([N+](=O)[O-])cc1[N+](=O)[O-]`: 91.2% (inactive).
As to `S=C(NCc1ccco1)NCc1ccccc1Cl`, the GFP response vs DMSO is 85.2% (inactive).
The value for `NS(=O)(=O)c1ccc(CCNC(=O)CCCn2c(SCC(=O)N3CCCC3)nc3ccsc3c2=O)cc1` was 101% (inactive).
The same measure for `O=C(c1ccc(N2CCOCC2)c([N+](=O)[O-])c1)N1CCN(c2ccccc2F)CC1`: 96% (inactive); for `CC(=O)Nc1ccc(NC(=O)COC(=O)C2CCC(C(C)(C)C)CC2)cc1` (stereo not drawn): 107% (inactive); for `COc1ccc(C)cc1N(CC(=O)NC(C)c1ccccc1)S(C)(=O)=O` (stereo not drawn): 80.6% (inactive).
The value for `CCn1c(/C=C/c2ccc([N+](=O)[O-])o2)nc2ccccc2c1=O` was 358% (active); that for `Cc1nc([N+](=O)[O-])nn1C12CC3CC(CC(Br)(C3)C1)C2` was 109% (inactive).
Turning to `O=S(=O)(c1ccc2ccccc2c1)N1CCN(S(=O)(=O)N2CCOCC2)CC1`, the GFP response vs DMSO was 87% (inactive).
Consider `Cc1ccc(S(=O)(=O)c2nnn3c2nc(N2CCN(c4ccccn4)CC2)c2ccccc23)cc1`, for which the GFP response vs DMSO was 104% (inactive).
The same measure for `O=C(Nc1nccs1)c1cc(S(=O)(=O)N2CCOCC2)c(Cl)cc1Cl`: 89.4% (inactive).
The value for `O=C(NC1CCCCC1)c1ccc(-c2ccc(Cl)cc2)o1` was 118% (inactive); that for `CCOc1ccc(S(=O)(=O)Nc2ccc(OC)nc2)cc1` was 98.1% (inactive); that for `CC(C)C(=O)N1CC(=O)Nc2ccc(F)cc2C1c1ccc(F)cc1` (stereo not drawn) was 108% (inactive).

For the origin of these results see PubChem BioAssay AID2023 (NMMLSC, 2009).
